Assay results reported in the supplement of paper PMC13380429.

System: Vero E6 infected with SARS-CoV-2
Experiment: inhibition of SARS-CoV-2 cytopathic effect; higher = more antiviral protection, active = above 15
Settings: 48 h

Measured: inhibition of SARS-CoV-2 cytopathic effect

NC(=O)c1cnccn1 [pyrazinamide]
inactive: 1 nM -9.22% | 8.33 nM -8.44% | 100 nM -5.67% | 833.33 nM -9.11% | 10000 nM -9.96%

COc1cc(C(=O)NS(=O)(=O)c2ccccc2C)ccc1Cc1cn(C)c2ccc(NC(=O)OC3CCCC3)cc12 [zafirlukast]
inactive: 1 nM -1.22% | 8.33 nM -0.73% | 100 nM 0.48% | 833.33 nM 0.88% | 10000 nM -2.73%

CC(NC(C)(C)C)C(=O)c1cccc(Cl)c1 (stereo not given) [bupropion]
inactive: 1 nM 1.88% | 8.33 nM 2.11% | 100 nM -0.69% | 833.33 nM -0.93% | 10000 nM -2.06%

Cc1cccc(-c2[nH]c(C(C)(C)C)nc2-c2ccc3c(c2)OCO3)n1
inactive: 1 nM -0.26% | 8.33 nM -0.29% | 100 nM -0.87% | 833.33 nM -5.24% | 10000 nM -2.91%

COC(=O)[C@@H]1CC2=CC(=O)CC[C@]2(C)[C@@]23O[C@@H]2C[C@@]2(C)[C@@H](CC[C@@]24CCC(=O)O4)[C@H]13 [eplerenone]
inactive: 1 nM 0.06% | 8.33 nM 2.8% | 100 nM 0.3% | 833.33 nM 1.53% | 10000 nM 0.25%

CNC(=O)ON(C(C)=O)C(=O)NC [caracemide]
inactive: 1 nM -4.06% | 8.33 nM -3.46% | 100 nM 0.29% | 833.33 nM -1.19% | 10000 nM 8.36%

CCc1c(O)cc(O)c(C(=O)c2ccc(OCCN3CCOCC3)c(OC)c2)c1CC(=O)N(CCOC)CCOC
inactive: 1 nM -1.17% | 8.33 nM -2.57% | 100 nM -1.95% | 833.33 nM -1.17% | 10000 nM 0.48%

CSCC1CN(/N=C/c2ccc([N+](=O)[O-])o2)C(=O)O1 (stereo not given) [inimur]
inactive: 1 nM -1.14% | 8.33 nM -0.35% | 100 nM 2.9% | 833.33 nM 1.93% | 10000 nM 0.52%

COc1ccc(S(=O)(=O)Nc2nc(-c3cccc([N+](=O)[O-])c3)cs2)cc1OC
inactive: 1 nM 2.08% | 8.33 nM 4.04% | 100 nM 7.06% | 833.33 nM 0.79% | 10000 nM -3.82%

C/C=C(/C(=C/C)c1ccc(O)cc1)c1ccc(O)cc1 [dienestrol]
inactive: 1 nM 2% | 8.33 nM -0.9% | 100 nM -0.85% | 833.33 nM 0.84% | 10000 nM 1.6%

Cc1ccccc1N1CCN(CCc2nnc3n2CCCC3)CC1 [dapiprazole]
inactive: 1 nM -2.9% | 8.33 nM -2.22% | 100 nM 0.65% | 833.33 nM -0.37% | 10000 nM 0.44%

Cc1ncc([N+](=O)[O-])n1CC(O)CN1CCOCC1 (stereo not given) [morinidazole]
inactive: 1 nM -0.31% | 8.33 nM -0.21% | 100 nM -0.51% | 833.33 nM -1.22% | 10000 nM -0.64%

Cc1ccc(C(=O)Nc2ccc(S(=O)(=O)O)c3cc(S(=O)(=O)O)cc(S(=O)(=O)O)c23)cc1NC(=O)c1cccc(NC(=O)Nc2cccc(C(=O)Nc3cc(C(=O)Nc4ccc(S(=O)(=O)O)c5cc(S(=O)(=O)O)cc(S(=O)(=O)O)c45)ccc3C)c2)c1 [suramin]
inactive: 1 nM 0.16% | 8.33 nM 0.17% | 100 nM 0.66% | 833.33 nM -0.75% | 10000 nM 1.44%

O=C(NC1CCNCC1)[C@@H]1CC[C@@H]2CN1C(=O)N2OS(=O)(=O)O [relebactam]
inactive: 1 nM 0.07% | 8.33 nM 1.87% | 100 nM 1.26% | 833.33 nM -0.84% | 10000 nM -1.06%

Cc1cnc(-c2cc(N3CCN(C(=O)CCS(C)(=O)=O)CC3)ncc2Cl)c(C)c1
inactive: 1 nM -1.36% | 8.33 nM -0.24% | 100 nM 0.43% | 833.33 nM -2.37% | 10000 nM -0.86%

CN(C(=O)Cc1ccccc1)[C@H](CN1CCCC1)c1ccccc1
inactive: 1 nM -2.98% | 8.33 nM -0.14% | 100 nM 0.52% | 833.33 nM 0.85% | 10000 nM -1.59%

O=C(Nc1cnn2ccc(N3CCC[C@@H]3c3cc(F)ccc3F)nc12)N1CC[C@H](O)C1 [larotrectinib]
inactive: 1 nM 1.44% | 8.33 nM 4.14% | 100 nM 3.48% | 833.33 nM -0.49% | 10000 nM 2.41%

CCOC(=O)[C@H](CCc1ccccc1)N[C@@H](C)C(=O)N1C(=O)N(C)C[C@H]1C(=O)O [imidapril]
inactive: 1 nM -1.07% | 8.33 nM 0.74% | 100 nM 0.36% | 833.33 nM -0.5% | 10000 nM -1.28%
